The record followed here is PubChem BioAssay (NCI).

The panel holds about 83,000 compounds, 20% with a hit somewhere; the sample as a whole holds those more often.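 Cells were grown in 96-well plates and exposed to the test compound at a single concentration for 48 hours; results are reported as percent growth, with values below 10 considered active.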 Unmarked numbers belong to inactive results. Active and inactive are the calls of the source.

For this test, the system named is MDA-MB-468 breast. The test is described as follows: NCI-60 one-dose screen, 48 h (100 = growth as untreated, 0 = no growth, -100 = all killed). Particulars: 10 µM unless noted.
As for `COc1cc(CNC(=O)CCCC/C=C/C(C)C)ccc1OCc1nnc(Nc2ccc([N+](=O)[O-])cc2)o1`, the growth was 53.7%. As for `COc1ccc2c(c1)Oc1nc(N)c(C#N)c(N)c1C2Sc1ccc(C)cc1` (stereo not given), the figure is -45.8% (active); as for `O=C(Nc1ccccc1C(=O)NCC1CC1)c1cccs1`, 102%. For `CC1=C(Cl)C(=O)c2cc(C)ccc2C1=O` the value was 95.2%. For `COc1ccc2[nH]cc(-c3nc(-c4c[nH]c5c(Cl)nccc45)cs3)c2c1` the value was 34.1%; for `C#Cc1ccc(-n2c(/C=C/c3cc(OC)cc(OC)c3)nc3ncccc3c2=O)cc1`, 37.4%. On to `NC(=NCCCOc1ccc(Cl)cc1)Nc1ccc(C(F)(F)F)cc1`, for which the growth is -8.47% (active). As for `CN(C)c1ccc2cc(-c3ccc(Cl)c(Cl)c3)c(N)nc2c1`, the figure is 18.9%; as for `C[C@H]1[C@H]2[C@H]3CC[C@@H]4[C@@]5(C)C/C(=C/c6ccco6)C(=O)C(C)(C)[C@@H]5CC[C@@]4(C)[C@]3(C)CC[C@]23CO[C@]1(C)[C@@H](C(=O)/C=C\c1ccco1)C3`, 76.3%; as for `C=C(C)[C@@H]1CC[C@]2(C)[C@H](CC[C@@H]3[C@H]4[C@H]5OC[C@@]4(CCC5(C)C)CC[C@]32C)[C@@]1(C)CCCN`, -68.2% (active). Turning to `C[C@@H](C(=O)NCCCC#Cc1cnc(Nc2ccc(C#N)cc2)nc1NC1CC1)N(C)C(=O)/C=C/CN(C)C`, the growth is 39.2%. For `CCCCN1C(=O)/C(=c2\sc3n(c2=O)NC2C(N=3)N(CC)C(=O)N2CC)c2ccccc21` (stereo not given) the value was 14.3%; for `CCOC(=O)c1cc(N)nc2ccccc12`, 106%; for `Cn1c2ccc(Br)cc2c2c3c(c4c5cc(F)ccc5oc4c21)C(=O)N(O)C3=O`, 108%. As for `C(=N/Nc1ncc(-c2cc3cc(-c4ccccc4)ccc3o2)s1)/c1cccs1`, the figure is 77.6%; as for `COc1cccc(-c2nc3sccn3c2-c2ccnc(NCCNC(=O)c3ccccc3)n2)c1`, 79.4%; as for `CC(=O)Nc1ccc(S(=O)(=O)n2ccc(-c3ccc4c(c3)CCC(C)(C)O4)n2)cc1`, 24.9%. As for `C[C@@H]1CC[C@@H]2[C@@H]1[C@H](OC(=O)/C=C/c1ccccc1)[C@]1(CCCOCCOCCOCCOC(=O)CCCC[C@@H]3SC[C@@H]4NC(=O)N[C@@H]43)C[C@@H](OC(=O)CO)[C@@]2(C)O1`, the figure is 111%.

Turning to `CCCCC[C@H](O)C/C=C1/C(=O)C=C[C@@H]1C/C=C\CCCC(=O)OC`, the growth is 64.6%. For `O=C1NC(=O)C(=Cc2cn(Cc3cn(Cc4ccc(Cl)cc4Cl)nn3)c3ccccc23)C(=O)N1` the value was 2.08% (active); for `COc1cc2[nH]c(C(=O)c3cc(OC)c(OC)c(OC)c3)c(N)c2cc1C#CC1CC1`, 23.4%.

As to `CNc1ncc(-c2ccc(C(F)(F)F)cc2)c(NC2CCCCCC2)n1`, the growth is 74.9%. For `COc1cc2c(cc1OCCCN1Cc3ccc(OCCCCC(=O)N4CCC(CCN5CCCC5)CC4)cc3C1)N=C(N)C21CCCC1` the value was 17.4%; for `COc1ccc2nc3c(n2c1)C(=O)C(=O)c1ccccc1-3`, -10.8% (active). As for `Nc1ncnc2c1c(-c1ccc(Oc3ccccc3)cc1)nn2C[C@@H]1SSC[C@H]1O`, the figure is -0.15% (active). For `CCCCCCCCCCCCCCCC[N+]1(C)CCN(SN2CC[N+](C)(CCCCCCCCCCCCCCCC)CC2)CC1` the value was 52.2%; for `O=C(Nc1ccncc1)C(=O)c1cn(S(=O)(=O)c2cccc(F)c2)c2ccccc12`, 12%. Turning to `COc1ccc(C(=O)C2OC3=C(C(=O)CC(C)(C)C3)C2c2cccc(Oc3ccccc3)c2)cc1` (stereo not given), the growth is 94.3%. For `C=CCn1c(SCC(=O)Nc2ccc(/C(C)=N\O)cc2)nnc1-c1cc(-c2ccc(OC)cc2)nc2ccccc12` the value was 17.3%.

Regarding `COc1ccccc1C(=O)Nc1cccc2c1C(=O)C(=O)C=C2`, the growth is 103%. As for `CCCn1c(=S)sc2c(NNC(C)=O)nc(C)nc21`, the figure is 93.1%; as for `CCOC(=O)c1c(C)nc2ccccc2c1/C=C/c1cccs1`, -2.39% (active). As for `O=C1C(Cl)=C(Nc2ccc(S(=O)(=O)N3CCOCC3)cc2)C(=O)c2ccccc21`, the figure is 74.1%; as for `CCCC(=O)OCC(COC(=O)CCC)OC(=O)CCC`, 89%. As for `CCCC(=O)c1cc(C)ccc1OC`, the figure is 113%. With `COC(=O)c1c2c(c(C)[n+]([O-])c1C)C(=O)C=C(NCc1ccc(Br)cc1)C2=O`, the growth was -60.1% (active). As for `CCCCCC(=O)OCCC1CCCCC1`, the figure is 99%; as for `COc1cc(OC)c(C(=O)/C=C/c2ccc(C#N)cc2)c(OC)c1`, -6.07% (active). As to `Cc1ccc(C2=C/C(=C/c3ccc(Br)cc3)C(=O)N2CCc2ccc(S(N)(=O)=O)cc2)cc1`, the growth was 92.7%. As for `Cc1nn(-c2ccccc2)c(-n2ccnc2)c1/C=N/Nc1nc(-c2ccc(F)cc2)cs1`, the figure is 27.3%.
